PubChem BioAssay AID1851 (National Center for Advancing Translational Sciences (NCATS), 2009)
Out of some 16,000 compounds screened, about 5,700 (36%) were called active. About 24% were inconclusive and are not listed. Some of the results follow. Unmarked numbers belong to inactive results. The call rests on the fitted dose curve; in most records, active means well fitted curve in the direction sought with a large enough effect; inconclusive means small, poorly fitted or top-dose-only effect, or effect the other way; inactive means no such curve, though single readings can be large or run the other way.

biological target: Cytochrome P450 1A2 (Homo sapiens) (UniProt P05177); experiment: Cytochrome panel assay with activity outcomes; conditions: recombinant CYP, pro-luciferin dealkylation, luminescence, p450-cyp1a2; series mostly up to 57.1 µM
On the % scale 0 is the no-effect control and ±100 the full control effect.

Sequence of Cytochrome P450 1A2 (Homo sapiens) (P05177 whole entry, looked up): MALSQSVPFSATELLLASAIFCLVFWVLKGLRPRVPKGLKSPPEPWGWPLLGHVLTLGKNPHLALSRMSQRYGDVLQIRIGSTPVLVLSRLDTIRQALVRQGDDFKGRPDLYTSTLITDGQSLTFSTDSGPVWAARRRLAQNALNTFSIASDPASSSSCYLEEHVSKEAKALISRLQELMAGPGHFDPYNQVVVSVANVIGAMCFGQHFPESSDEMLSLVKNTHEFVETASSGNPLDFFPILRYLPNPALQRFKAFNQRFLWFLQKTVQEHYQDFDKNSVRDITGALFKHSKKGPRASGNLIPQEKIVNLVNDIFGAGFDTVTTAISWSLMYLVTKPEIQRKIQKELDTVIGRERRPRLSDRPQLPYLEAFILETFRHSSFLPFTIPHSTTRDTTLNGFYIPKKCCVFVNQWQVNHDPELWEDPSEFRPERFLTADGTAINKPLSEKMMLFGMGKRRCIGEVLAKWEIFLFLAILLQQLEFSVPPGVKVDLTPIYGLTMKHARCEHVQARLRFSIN

SMILES | AC50 | activity, negative = inhibition
O=c1c(-c2ccccc2)nc2cnc(N3CCOCC3)nc2n1-c1ccccc1 | 12.6 µM (active) | 
CCOc1cc(CC(=O)N[C@@H](CC(C)C)c2ccccc2N2CCCCC2)ccc1C(=O)O | inactive | 
CCNc1ncc2nc(CCc3ccccc3)c(=O)n(C)c2n1 | 2.51 µM (active) | 
Cc1ccccc1C(=O)N/N=C/c1ccncc1 | 12.6 µM (active) | 
CCN1C(=O)[C@H]2[C@H]3[C@H](O)[C@H](O)C/C(=N/OC)[C@@H]3CC[C@@H]2C1=O |  | -3.89% [at 11.4 µM]
CCN1CCc2nc(N)oc2CC1 | inactive | 
O=C(Oc1ccccc1)N1CCC[C@@]2(CCN(c3ncccn3)C2)C1 | 12.6 µM (active) | 
c1ccc2c(c1)ncn2-c1ccc(-c2ccnc(-c3ccncc3)n2)cc1 | 0.316 µM (active) | 
N#Cc1ccc(C(c2nnnn2C2CCCC2)N2CCC(Cc3ccccc3)CC2)cc1 (centres undefined) | inactive | 
Cc1ccc(C(=O)COC(=O)CNC(=O)C(c2ccccc2)c2ccccc2)cc1[N+](=O)[O-] | inactive | 
O=c1cc(-c2ccccc2)[nH]n1-c1ccc([N+](=O)[O-])cc1 | 22.4 µM (active) | 
O=C(O)Cc1c(O)ccc2ccccc12 |  | -9.69% [at 11.4 µM]
COC(=O)c1cc(OC)c(OC)cc1NC(=O)CSc1ccc(C)cc1 | 1.78 µM (active) | 
CC(=O)Nc1ccc(S(=O)(=O)NC2(C(F)(F)F)NC(=O)N(c3ccc(Cl)cc3)C2=O)cc1 (centres undefined) | inactive | 
CCCc1cc2c(cc1NC(=O)c1ccccc1C)OCO2 | 2.24 µM (active) | 
CCOC(=O)c1cccc(C(=O)OCC)n1 | 12.6 µM (active) | 
COC(=O)C/C=C\[C@@H](C)[C@@H](/C=N\O[C@@H](C)c1cc(-c2c(C)cc(C)cc2C)no1)OC |  | -3.54% [at 11.4 µM]
c1cn(-c2ncnc3ccc(-c4ccoc4)cc23)cn1 | 1.26 µM (active) | 
Cc1cccc(NC(=S)N(CCc2nc3cc(C)c(C)cc3[nH]2)Cc2cccnc2)c1 | 14.1 µM (active) | 
NC1CCN(c2cccc(Cl)n2)CC1 | 15.8 µM (active) | 
CN(C)C(=O)c1ccc(-c2nccc(Nc3ccc(F)cc3)n2)cc1 | 6.31 µM (active) | 
CN(C)CC(O)COc1cccc(OCC(O)CN(C)C)c1 (centres undefined) | inactive | 

SMILES | AC50 | activity, negative = inhibition
COc1cc(C(=O)OCC(=O)Nc2cc(C)on2)cc(OC)c1OC | inactive | 
CN1CC[C@@]2(CCN3CCc4c(oc5ccccc45)[C@@H]3C2)N(C)C1=O | inactive | 
CCCC/C=C/C(NC(=O)c1ccco1)c1ccccc1 (centres undefined) | 5.01 µM (active) | 
Cc1nnc(SCc2nc(N)nc(Nc3ccccc3)n2)s1 | 4.47 µM (active) | 
Cc1ccc(C(=O)N/N=C\c2ccc[nH]2)cc1[N+](=O)[O-] | 1.78 µM (active) | 
CC(C)(C)c1cc2c(O)c(c1)Cc1cc(C(C)(C)C)cc(c1O)Cc1cc(C(C)(C)C)cc(c1O)Cc1cc(C(C)(C)C)cc(c1O)Cc1cc(C(C)(C)C)cc(c1O)Cc1cc(C(C)(C)C)cc(c1O)Cc1cc(C(C)(C)C)cc(c1O)Cc1cc(C(C)(C)C)cc(c1O)C2 |  | -14.2% [at 11.4 µM]
COc1ccccc1CNc1ncnc2ccc(-c3cccc(C#N)c3)cc12 | 0.251 µM (active) | 
N=C(N)SCCc1cnc[nH]1 | inactive | 
Cc1nnc(-c2cnn(-c3ccccc3)c2N)n1Cc1ccccc1 | 14.1 µM (active) | 
N#Cc1cccc(-c2cncnc2-n2ccnc2)c1 | 15.8 µM (active) | 
O=C(Cn1cccc1C(=O)c1ccccc1)NCc1cccs1 | 20 µM (active) | 
N[C@@H](CSCc1ccc(I)cc1)C(=O)O |  | -12% [at 2.29 µM]
C[C@@]1(C(=O)O)CCC[C@@H]1C(=O)O |  | -9.8% [at 2.29 µM]
Cc1ccc(-c2nnc(-c3ccc4ccccc4c3)o2)cc1 | 0.631 µM (active) | 
Cc1noc(NS(=O)(=O)c2ccc(N)cc2)c1C | inactive | 
Cc1noc(C)c1C(=O)N1CCC2(CCN(Cc3cc(C(F)(F)F)cc(C(F)(F)F)c3)CC2)CC1 | inactive | 
COc1ccc(S(N)(=O)=O)cc1C(=O)NCCCN1CCN(c2cccc(Cl)c2)CC1 | inactive | 
Cc1cc(NC(=O)c2cccc(F)c2)no1 | 17.8 µM (active) | 
Clc1ccc(COn2c(-c3ccccc3)nc3ccccc32)cc1 | 1.58 µM (active) | 
CCCCc1[nH]c(=O)c(C#N)c2c1CCCC2 | 5.01 µM (active) | 
Cc1cnc(CNc2ncncc2-c2ccccc2C(F)(F)F)cn1 | inactive | 
CCCC1S/C(=N/N=C/c2ccc(OC)cc2)N(Cc2ccc(OC)cc2)C1=O (centres undefined) | inactive | 
